# Test results as given in PubChem BioAssay AID540298 (Southern Research Specialized Biocontainment Screening …, 2011).
# Measured potencies and affinities stand elsewhere. Unmarked numbers belong to inactive results. No rule for the calls is given here.
# Test: Vero E6 cell cytotoxicity, dose response, cytotoxicity control (AID 540298)
# Conditions: Vero E6 cells viability; series mostly up to 40 µM; viability: at the top concentration
row,Structure (SMILES),viability [%]
1,CN(C)c1cccc2c(C=C(C#N)C#N)ccc(N(C)C)c12,93.7
2,CC(c1ccccn1)N(CCN(C)C)C(=S)Nc1cccc(F)c1 (stereo not given),99.1
3,CCOC(=O)c1c(CN(C)C)oc2cc(CN(C)C)c(O)c(CSc3ccccc3)c12,93
4,COc1ccc(N2CCN(CCCN)CC2)cc1,87.2
5,Cc1ccc(N2C(=O)C(CC(=O)Nc3cccc(F)c3)N(C3CC3)C2=O)cc1 (stereo not given),94.6
